# AMA1 RON2 block: qHTS for Inhibitors of AMA1-RON; Towards Development of Antimalarial Drug Lead: Primary Screen; AlphaScreen AMA1-biotinylated RON2 peptide binding; Potency, µM (series often up to 58.2 µM), actives largely listed as inhibitors; 0.2% of 360,000 active; AID 720542, 2013; also: nearly all actives have a fitted effect of over 45% in size
#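 AMA1 (3D7) with his tag at 25 nM final met compounds first, then biotinylated RON2 peptide at 25 nM; detection used donor plus acceptor beads, 10 µg/mL apiece, read by AlphaScreen after 30 min at room temperature.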
# Pf growth 48h: Primary qHTS for delayed death inhibitors of the malarial parasite plastid, 48 hour incubation. P. falciparum luciferase growth in erythrocytes, 48 h. Potency, µM (series often up to 28.7 µM), hits mostly inhibitors. 5.9% of 310,000 active. AID 504832, 2011
#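 Luminescence readout; reporter = integrated firefly luciferase in P. falciparum. RBC culture at 2% hematocrit, 0.1% parasitemia final, 37 C/5% CO2; decreased signal taken as growth inhibition.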
# HCV inhibitor: qHTS Assay for Inhibitors of Hepatitis C Virus (HCV); 3.4% of 340,000 active; AID 651820, 2012; Potency, µM (doses to about 41.8 µM), usual class: inhibitors; Huh7.5.1 HCVcc-Cre infection, luciferase reporter, 44 h
#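 Whole-lifecycle infectious HCVcc-Cre system; cells 1,000/well, compound then virus (~0.5 moi) added 4 h after plating, 44 h culture. Luciferase read 15 sec following 15 min substrate incubation, room temp.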
# Pf growth 96h: Primary qHTS for delayed death inhibitors of the malarial parasite plastid, 96 hour incubation; P. falciparum luciferase reporter growth, 96 h; 6.9% of 320,000 active; Potency, µM (highest dose often 28.7 µM), usual class: inhibitors
#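 Readout is luminescence from an integrated firefly luciferase in P. falciparum. Red cells, 2% hematocrit and 0.05% parasitemia final, were cultured with compound through two parasite generations (96 hours) at 37 C, 5% CO2.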
# Hits are given with their value; n = inactive; u = inconclusive; x = no result shown; [ ] = dose if it differs, or a comment. A selection: hits, their analogues and other compounds. The true share with any hit is near 11%. Calls follow the shape of the dose curve; as a rule, active = well fitted curve in the direction sought with a large enough effect; inconclusive = small, poorly fitted or top-dose-only effect, or another doubt; inactive = no such curve, though single readings can be large; an effect the other way counts as inactive or inconclusive.
SMILES,AMA1 RON2 block,Pf growth 48h,HCV inhibitor,Pf growth 96h
CC(C)CC(=O)Nc1ccc2c(c1)nc(CCN1CCOCC1)n2C,n,n,n,n
CC(C)CNS(=O)(=O)c1ccc(S(=O)(=O)N2CCCN(Cc3ccccc3)C2)cc1,n,12µM,n,n
O=C1C=C(O)c2c(O)cc(O)c(O)c2C1=O,1µM,x,u,x
Cc1cc(SCC(=O)c2ccc(O)c(O)c2)n2nc(C)c(-c3ccccc3)c2n1,n,u,11µM,u
CSc1ccccc1NC(=O)CN(C)C(=O)c1ccc(NC(=O)c2cccs2)cc1,n,u,u,u
CCNC(=S)N/N=C/c1cccc(/C=N/NC(=S)NCC)c1,n,n,n,n
COn1c(SCc2cccc(Cl)c2)nc2ccccc2c1=O,n,u,u,10µM
COc1ccc(-c2c(-c3ccc(C#N)cc3)oc(=O)c3cc(OC)c(OC)cc23)cc1,n,x,u,x
C=CC(=O)NC(C)(C)CCN1CCOCC1,n,0.93µM,n,n
NS(=O)(=O)c1ccc(CNS(=O)(=O)Cc2ccc(Cl)cc2)cc1,n,n,n,u
CSc1ccc(S(=O)(=O)N2CCC(C(=O)Nc3cccnc3)CC2)cc1,n,n,n,n
O=c1cc(C(Cl)(Cl)Cl)oc2c1ccc1ccccc12,n,0.13µM,u,0.26µM
O=C(Nc1csc(Cc2c(Cl)cccc2Cl)n1)NN1CCOCC1,n,n[0.00184 µM],n,u
COc1ccc(NC(=O)c2ccco2)cc1N,n,n,n,8.28µM
Cc1cccc(Cn2cc(/C=C/[N+](=O)[O-])c3ccccc32)c1,n,3.7µM,u,n
CCN(CC(=O)Nc1cc(Cl)ccc1C)C(=O)Cc1sc(C)nc1-c1ccc(F)cc1,n,u,n[8.37 µM],4.65µM
COC(=O)c1ccc(CSc2nc3ccccc3c(=O)n2-c2ccc(OC)c(OC)c2)o1,n,8.3µM,10µM,x
CCOC(=O)c1c(NC(=O)COC)sc(C(C)=O)c1C,n,n,28µM,n
Cc1cc(-n2c(C)cc(C(=O)CSc3nnnn3-c3ccccc3)c2C)no1,n,u,8.9µM,n[5.75 µM]
O=C(c1cc(-c2ccccc2)nc2ccccc12)N1CCN(c2ccccc2O)CC1,n,15µM,u,9.3µM
O=C(O)c1ccc(S(=O)(=O)N2CCC(n3nnc4cc(C(F)(F)F)ccc43)CC2)cc1,n,n,n,u
COCCN(C(=O)CSc1nc2ccccc2c(=O)n1C(C)COC)c1c(N)n(Cc2ccccc2)c(=O)[nH]c1=O (stereo unspecified),n,u,n,n
Cc1noc(C)c1COc1cccc(C(=O)Nc2ccc(Br)cc2F)c1,n[11.6 µM],x,2.8µM,x
Cc1cc(OCC(=O)Nc2ccc3c(c2)OCCO3)ccc1Cl,n,n,n,8.28µM
Cc1ccc(OCC(=O)NN=C2c3ccccc3-c3ccccc32)cc1,n,n,14µM,n
SMILES,AMA1 RON2 block,Pf growth 48h,HCV inhibitor,Pf growth 96h
Cc1cc(Cl)ccc1NNC(=O)c1cccs1,20µM,n,u,n
COc1cc2nc(Nc3cccc(F)c3)nc(N)c2cc1OC,n,0.41µM,n,u
COC(=O)c1ccc(NC(=O)CN2C(=O)CC(C)S(=O)(=O)c3ccccc32)cc1 (stereo unspecified),n,n,n,u
CCOc1ccc(C(C)(C)C)cc1S(=O)(=O)n1nc(C)cc1C,n,4.65µM,u,8.28µM
CCC1=Nc2cc(C(=O)NCCN3CCCC3)ccc2Sc2ccccc21,n,u,u,2.3µM
COc1ccc(NS(=O)(=O)c2ccc(N3CCCC3)c(NC(=S)Nc3cccc(S(=O)(=O)N(C)C)c3)c2)cc1,x,u,n,u
CC(C)C(=O)NC(c1cccc([N+](=O)[O-])c1)c1c(O)ccc2ccccc12 (stereo unspecified),n,4.7µM,n,n
COc1ccc([C@H]2CC(=O)C=C(c3ccc(C)c4ccccc34)C2)cc1,n,u,n,1.2µM
Cc1cccc(NC(=O)CCC2CCN(Cc3nccs3)CC2)c1,n,n,n,9.3µM
C=CCC(C(=O)Oc1c(C(C)(C)C)cc(C)cc1C(C)(C)C)c1ccccc1 (stereo unspecified),n,u,n,u
Fc1ccc(NC(=S)Nc2ccccc2N2CCOCC2)cc1Cl,n,u,n,n
CC(=O)c1ccc(OCC(O)CN2CCN(CCO)CC2)cc1 (stereo unspecified),n,n,n,u
CCC(=O)N1CCc2cc(S(=O)(=O)N3CCN(c4cc(Cl)ccc4C)CC3)ccc21,n,n,n,5.2µM
COc1cccc(C(=O)N2CCCC(c3nc(-c4cccs4)no3)C2)c1 (stereo unspecified),n,n,n,9.3µM
COc1ccc(-n2c(SCC#N)nnc2-c2ccc(NS(=O)(=O)c3ccc(C)cc3)cc2)cc1,n,x,u,n
Cn1cc([C@@H]2C[C@H]3CN(Cc4cccc(Cl)c4)C(=O)[C@]34CCCN24)c(-c2ccccc2)n1,n,n,10µM,2.9µM
C[C@@H]1CN([C@@H](C)CO)C(=O)CCCn2nncc2CO[C@@H]1CN(C)C(=O)OCc1ccccc1,n,x,x,x
COc1ccc(-c2sc3ccccc3c2/C=C/c2ccc(N)cc2)cc1,n,x,u,x
O=C(COC(=O)c1nc(Cl)ccc1Cl)NCc1ccc(Cl)cc1,n,u,n,n
COC(=O)c1cc2sc(Cl)cc2n1Cc1nc(-c2ccccc2)oc1C,n,x,n,8.3µM
COc1ccc2c3c(c(=O)oc2c1)C1O[C@](c2ccsc2)(Cc2cc(C#N)ccc21)O3,x,u,x,n[5.75 µM]
O=C(CSc1ccc(-c2nc3ccccc3[nH]2)cn1)N1CCN(C(=O)c2ccco2)CC1,n,13µM,n,n
CCCCCCCn1c2c(c(=N)c3ccccc31)CCC2,n,0.93µM,1.8µM,n
Cn1c(=S)c2[nH]c(SCC3CCCO3)nc2n(C)c1=O (stereo unspecified),n,x,n,x
Cc1cc(N2CCCCCC2)nc(-c2ccccc2O)n1,n,n,12.6µM,x
SMILES,AMA1 RON2 block,Pf growth 48h,HCV inhibitor,Pf growth 96h
O=C1N=C(N2CCOCC2)SC1=Cc1ccco1,n,x,n,x
Cc1cc(C(=O)Cn2cnc3ccc(Cl)cc3c2=O)c(C)n1C1CC1,n,x,u,x
C[C@@H]1CN([C@H](C)CO)C(=O)CCCn2nncc2CO[C@H]1CN(C)Cc1ccc(Cl)c(Cl)c1,n,x,x,x
Nc1c2ccccc2nc2ccccc12,n,5.2µM,5µM,4.7µM
O=c1cc(-c2ccccc2)cc(-c2ccccc2)n1CCCO,n,9.28µM,u,u
CCOc1ccc(-n2c(O)c(/C=N/NC(=O)C3COc4ccccc4O3)c3ccccc3c2=O)cc1 (stereo unspecified),n,n,n,n
NNC(=O)c1ccc(COCC(F)(F)F)cc1,n,n,n,n
COC(=O)c1ccccc1NC(=O)COC(=O)Cc1ccc(S(=O)(=O)N2CCOCC2)s1,n[11.6 µM],x,n,x
Nc1[nH]c(C(=O)c2ccccc2)c(-c2ccccc2Br)c1C(=O)NCCc1ccc(Cl)cc1Cl,n,x,x,x
